Data reported in PubChem BioAssay AID1159580 (chemical genetic matrix, 2015).
Hit rate of the full screen: of about 5,500 compounds, about 2,000 (36%) were called active. Not shown: some 18% with an inconclusive outcome. Cut-off read from the data, not from the text of the source: active = normalized growth mostly below about 0.91 (no sharp cut-off); inconclusive = no clear call, values can overlap the other calls; inactive = mostly above about 0.92. Some of the results follow.

Test: chemical genetic growth profiling, strain panel (AID 1159580);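 note: tested at 20 µM; growth read once vehicle control cultures reached saturation at 30 °C; 1 = growth at the plate median or of vehicle wells; lower values mean less growth of the strain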
Details: S. cerevisiae deletion strains, growth OD

Measured: normalized growth

NNC(=O)c1ccccc1O
inactive: locus YBR229C, strain ROT2, hits give low values 0.986 | locus YDL101C, strain DUN1, hits give low values 0.975 | locus YDL134C, strain PPH21, hits give low values 0.988 | locus YDR150W, strain NUM1, hits give low values 0.892 | locus YEL061C, strain CIN8, hits give low values 0.965 | locus YGR078C, strain PAC10, hits give low values 1.01 | locus YGR229C, strain SMI1, hits give low values 0.989 | locus YHR030C, strain SLT2, hits give low values 1.03 | locus YHR087W, strain rtc3, hits give low values 0.99 | locus YJR043C, strain POL32, hits give low values 0.96 | locus YJR075W, strain HOC1, hits give low values 1.02 | locus YKL190W, strain CNB1, hits give low values 0.983 | locus YLR039C, strain RIC1, hits give low values 0.958 | locus YLR058C, strain SHM2 (second series), hits give low values 1 | locus YLR085C, strain ARP6, hits give low values 0.962 | locus YLR262C, strain YPT6, hits give low values 0.975 | locus YML094W, strain GIM5, hits give low values 0.963 | locus YMR219W, strain ESC1, hits give low values 0.996 | locus YMR263W, strain SAP30, hits give low values 1.01 | locus YNL153C, strain GIM3, hits give low values 1.01 | locus YNL298W, strain CLA4 (second series), hits give low values 0.976 | locus YNL322C, strain KRE1, hits give low values 1.01 | locus YNR030W, strain Alg12, hits give low values 1.01 | locus YPL055C, strain LGE1, hits give low values 0.916 | locus YPL241C, strain CIN2, hits give low values 1.11 | locus YPR135W, strain CTF4, hits give low values 0.956
